In the supplement of paper PMC7411054:
Counter-ions that a name gives are not always drawn.

Key:
Assay in all cases: phenotypically active (imaging signature differs from DMSO and reproducible) at any of 0.3-9 uM (binary (1 = active, 0 = inactive)); higher = active
Settings in all cases: treatment time: 24 h
[1] = system: A549-ACTB-RAB5A
Summary of the method: (§1)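 Cells from fifteen gene-edited reporter lines (A549, HepG2 and WPMY1) were treated for 24 h at 0.3, 1, 3 or 9 µM and imaged live, four wells per condition. Features were normalised per well to solvent control wells. A condition deviated if ≥3 of 4 wells passed the 95th percentile of control Euclidean distances and was reproducible if its median replicate Pearson correlation beat the 95th percentile of non-replicates; phenotypic activity needed both.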

[2] = system: A549-CANX-COX4
Summary of the method: as §1

[3] = system: A549-GM130-SQSTM1
Summary of the method: as §1

[4] = system: A549-TP53BP1-CLTA
Summary of the method: as §1

[5] = system: A549-TUBA1B-RELA
Summary of the method: as §1

[6] = system: HepG2-ACTB-RAB5A
Summary of the method: as §1

[7] = system: HepG2-CANX-COX4
Summary of the method: as §1

[8] = system: HepG2-GM130-SQSTM1
Summary of the method: as §1

[9] = system: HepG2-TP53BP1-CLTA
Summary of the method: as §1

[10] = system: HepG2-TUBA1B-RELA
Summary of the method: as §1

[11] = system: WPMY1-ACTB-RAB5A
Summary of the method: as §1

[12] = system: WPMY1-CANX-COX4
Summary of the method: as §1

[13] = system: WPMY1-GM130-SQSTM1
Summary of the method: as §1

[14] = system: WPMY1-TP53BP1-CLTA
Summary of the method: as §1

[15] = system: WPMY1-TUBA1B-RELA
Summary of the method: as §1

Measured: phenotypically active

CCOC(=O)C1(c2ccccc2)CCN(C)CC1 [meperidine]
inactive: [1] 0 | [2] 0 | [3] 0 | [4] 0 | [5] 0 | [6] 0 | [7] 0 | [8] 0 | [9] 0 | [10] 0 | [11] 0 | [12] 0 | [13] 0 | [14] 0 | [15] 0

CCN1C[C@]2(COC)CC[C@H](O)[C@]34[C@@H]5C[C@H]6[C@H](OC)[C@@H]5[C@](O)(C[C@@H]6OC)[C@](O)([C@H]13)[C@@H](OC)[C@H]24 [Delsoline]
inactive: [1] 0 | [2] 0 | [3] 0 | [4] 0 | [5] 0 | [6] 0 | [7] 0 | [8] 0 | [9] 0 | [10] 0 | [11] 0 | [12] 0 | [13] 0 | [14] 0 | [15] 0

COc1ccc2c3c1O[C@H]1C(=O)CC[C@H]4[C@@H](C2)N(C)CC[C@]314 [hydrocodone]
inactive: [1] 0 | [2] 0 | [3] 0 | [4] 0 | [5] 0 | [6] 0 | [7] 0 | [8] 0 | [9] 0 | [10] 0 | [11] 0 | [12] 0 | [13] 0 | [14] 0 | [15] 0

CCN1C[C@]2(COC)CC[C@H](OC)[C@]34[C@@H]5C[C@H]6[C@H](OC)[C@@H]5[C@@]5(C[C@@H]6OC)OCO[C@@]5([C@H]13)[C@@H](O)[C@H]24 [Delcorine]
inactive: [1] 0 | [2] 0 | [3] 0 | [4] 0 | [5] 0 | [6] 0 | [7] 0 | [8] 0 | [9] 0 | [10] 0 | [11] 0 | [12] 0 | [13] 0 | [14] 0 | [15] 0

CN1CCc2cc3c(cc2[C@H]1[C@@H]1OC(=O)c2c1ccc1c2OCO1)OCO3 [bicuculine]
inactive: [1] 0 | [2] 0 | [3] 0 | [4] 0 | [5] 0 | [6] 0 | [7] 0 | [8] 0 | [9] 0 | [10] 0 | [11] 0 | [12] 0 | [13] 0 | [14] 0 | [15] 0

CN1C2CCC1CC(O)C2 (stereo not given) [Tropine]
inactive: [1] 0 | [2] 0 | [3] 0 | [4] 0 | [5] 0 | [6] 0 | [7] 0 | [8] 0 | [9] 0 | [10] 0 | [11] 0 | [12] 0 | [13] 0 | [14] 0 | [15] 0

C#CCN(C)[C@H](C)Cc1ccccc1 [selegiline]
inactive: [1] 0 | [2] 0 | [3] 0 | [4] 0 | [5] 0 | [6] 0 | [7] 0 | [8] 0 | [9] 0 | [10] 0 | [11] 0 | [12] 0 | [13] 0 | [14] 0 | [15] 0

OCC[N+]12CN3CN(CN(C3)C1)C2
inactive: [1] 0 | [2] 0 | [3] 0 | [4] 0 | [5] 0 | [6] 0 | [7] 0 | [8] 0 | [9] 0 | [10] 0 | [11] 0 | [12] 0 | [13] 0 | [14] 0 | [15] 0

C=CCC1(C(C)C#CCC)C(=O)NC(=O)N(C)C1=O (stereo not given) [methohexital]
inactive: [1] 0 | [2] 0 | [3] 0 | [4] 0 | [5] 0 | [6] 0 | [7] 0 | [8] 0 | [9] 0 | [10] 0 | [11] 0 | [12] 0 | [13] 0 | [14] 0 | [15] 0

CC1=C2[C@H]3OC(=O)[C@@H](C)[C@@H]3CC[C@@]2(C)C=CC1=O [alpha-Santonin]
inactive: [1] 0 | [2] 0 | [3] 0 | [4] 0 | [5] 0 | [6] 0 | [7] 0 | [8] 0 | [9] 0 | [10] 0 | [11] 0 | [12] 0 | [13] 0 | [14] 0 | [15] 0

CCN(C(C)=O)c1cccc(-c2ccnc3c(C#N)cnn23)c1 [zaleplon]
inactive: [1] 0 | [2] 0 | [3] 0 | [4] 0 | [5] 0 | [6] 0 | [7] 0 | [8] 0 | [9] 0 | [10] 0 | [11] 0 | [12] 0 | [13] 0 | [14] 0 | [15] 0

COc1cc2c(cc1OC)[C@@]13CCN4CC5=CCO[C@H]6CC(=O)N2[C@H]1[C@H]6[C@H]5C[C@H]43 [Brucine]
inactive: [1] 0 | [2] 0 | [3] 0 | [4] 0 | [5] 0 | [6] 0 | [7] 0 | [8] 0 | [9] 0 | [10] 0 | [11] 0 | [12] 0 | [13] 0 | [14] 0 | [15] 0

CCCC(C)C1(CC)C(=O)N=C(S)NC1=O (stereo not given) [thiopental]
inactive: [1] 0 | [2] 0 | [3] 0 | [4] 0 | [5] 0 | [6] 0 | [7] 0 | [8] 0 | [9] 0 | [10] 0 | [11] 0 | [12] 0 | [13] 0 | [14] 0 | [15] 0

C[C@@H](N)[C@@H](O)c1ccccc1 [phenylpropanolamine]
inactive: [1] 0 | [2] 0 | [3] 0 | [4] 0 | [5] 0 | [6] 0 | [7] 0 | [8] 0 | [9] 0 | [10] 0 | [11] 0 | [12] 0 | [13] 0 | [14] 0 | [15] 0

C[C@@H]1CN([C@H]2CC[C@](C#N)(c3ccc(F)cc3)CC2)CC[C@]1(C(=O)O)c1ccccc1 [levocabastine]
inactive: [1] 0 | [2] 0 | [3] 0 | [4] 0 | [5] 0 | [6] 0 | [7] 0 | [8] 0 | [9] 0 | [10] 0 | [11] 0 | [12] 0 | [13] 0 | [14] 0 | [15] 0

CC[C@H]1C[N@@]2CC[C@H]1C[C@H]2[C@@H](O)c1ccnc2ccc(O)cc12 [Hydrocupreine]
inactive: [1] 0 | [2] 0 | [3] 0 | [4] 0 | [5] 0 | [6] 0 | [7] 0 | [8] 0 | [9] 0 | [10] 0 | [11] 0 | [12] 0 | [13] 0 | [14] 0 | [15] 0

CN1[C@@H]2C[C@@H](OC(=O)[C@H](CO)c3ccccc3)C[C@H]1[C@@H]1O[C@@H]12 [Scopolamine hydrobromide]
inactive: [1] 0 | [2] 0 | [3] 0 | [4] 0 | [5] 0 | [6] 0 | [7] 0 | [8] 0 | [9] 0 | [10] 0 | [11] 0 | [12] 0 | [13] 0 | [14] 0 | [15] 0

Cc1ccc(C[N+](C)(C)C)o1 [5-Methylfurmethiodide]
inactive: [1] 0 | [2] 0 | [3] 0 | [4] 0 | [5] 0 | [6] 0 | [7] 0 | [8] 0 | [9] 0 | [10] 0 | [11] 0 | [12] 0 | [13] 0 | [14] 0 | [15] 0

CCN1C[C@@]2(COC)C3[C@@H](OC)[C@H]4[C@H]1C3([C@@H]1C[C@@]3(O)[C@H](OC(=O)c5ccccc5)[C@@H]1[C@]4(OC(C)=O)[C@@H](O)[C@@H]3OC)[C@H](OC)C[C@H]2O [Aconitine]
inactive: [1] 0 | [2] 0 | [3] 0 | [4] 0 | [5] 0 | [6] 0 | [7] 0 | [8] 0 | [9] 0 | [10] 0 | [11] 0 | [12] 0 | [13] 0 | [14] 0 | [15] 0

Oc1ccc2c3c1O[C@H]1[C@@H](O)CC[C@@]4(O)[C@@H](C2)N(CC2CCC2)CC[C@]314 [nalbuphine]
inactive: [1] 0 | [2] 0 | [3] 0 | [4] 0 | [5] 0 | [6] 0 | [7] 0 | [8] 0 | [9] 0 | [10] 0 | [11] 0 | [12] 0 | [13] 0 | [14] 0 | [15] 0

COc1ccc2c(c1)[C@]13CCCC[C@@H]1[C@H](C2)N(C)CC3 [dextromethorphan]
inactive: [1] 0 | [2] 0 | [3] 0 | [4] 0 | [5] 0 | [6] 0 | [7] 0 | [8] 0 | [9] 0 | [10] 0 | [11] 0 | [12] 0 | [13] 0 | [14] 0 | [15] 0

CCCCCOc1ccc(C(=O)c2cccc3ccccc23)c2ccccc12
inactive: [1] 0 | [2] 0 | [3] 0 | [4] 0 | [5] 0 | [6] 0 | [7] 0 | [8] 0 | [9] 0 | [10] 0 | [11] 0 | [12] 0 | [13] 0 | [14] 0 | [15] 0

C[C@H]1CCC2(NC1)O[C@H]1C[C@H]3[C@@H]4CC[C@H]5C[C@@H](O[C@@H]6O[C@H](CO)[C@H](O[C@@H]7O[C@H](CO)[C@@H](O)[C@H](O[C@@H]8OC[C@@H](O)[C@H](O)[C@H]8O)[C@H]7O[C@@H]7O[C@H](CO)[C@@H](O)[C@H](O)[C@H]7O)[C@H](O)[C@H]6O)CC[C@]5(C)[C@H]4CC[C@]3(C)[C@H]1[C@@H]2C (stereo not given in full) [Tomatine]
inactive: [1] 0 | [2] 0 | [3] 0 | [4] 0 | [5] 0 | [6] 0 | [7] 0 | [8] 0 | [9] 0 | [10] 0 | [11] 0 | [12] 0 | [13] 0 | [14] 0 | [15] 0
